Screens (PubChem BioAssay)
Rows were chosen to be rich in hits. Some 3.9% of all compounds tested hit in one or more screens of this group.
Tb PFK inh – T. brucei PFK enzyme inhibition; T. brucei PFK, ADP-Glo luminescence; Potency, µM (highest dose often 57.5 µM), without a hit: at the top dose activity, negative = inhibition, most hits filed as inhibitors; actives 0.17% (n = 330,000); AID 485367;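 further: 0% = uninhibited 1x PFK enzyme wells and -100% = no-enzyme wells; nearly all actives have a fitted effect of over 60% in size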
Target sequence (O15648 whole entry, looked up): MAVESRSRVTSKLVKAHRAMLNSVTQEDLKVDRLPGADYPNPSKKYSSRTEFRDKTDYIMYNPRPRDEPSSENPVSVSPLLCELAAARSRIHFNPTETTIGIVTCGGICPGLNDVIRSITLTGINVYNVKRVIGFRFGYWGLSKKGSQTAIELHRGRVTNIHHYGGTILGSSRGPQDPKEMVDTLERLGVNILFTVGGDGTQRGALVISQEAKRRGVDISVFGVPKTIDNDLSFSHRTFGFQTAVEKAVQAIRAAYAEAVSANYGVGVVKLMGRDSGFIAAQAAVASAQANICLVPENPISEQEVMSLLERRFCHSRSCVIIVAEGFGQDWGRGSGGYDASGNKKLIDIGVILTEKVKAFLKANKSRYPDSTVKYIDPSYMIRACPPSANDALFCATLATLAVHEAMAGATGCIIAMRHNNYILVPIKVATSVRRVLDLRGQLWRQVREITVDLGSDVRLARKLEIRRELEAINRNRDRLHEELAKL
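ADP-Glo luminescence quantified ADP after 45 min at room temperature, with 1.25 nM T. brucei PFK, 0.1 mM ATP and 0.5 mM fructose-6-phosphate in pH 8.0 TEA buffer. qHTS titrations up to 57 µM; curves classified by quality.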
PLK1 PBD inh – PLK1 (human) polo-box domain binding inhibition; P53350; Plk1 PBD binding of FITC phosphopeptide, fluorescence polarization; Potency, µM, for the others: max response, negative = inhibition, usual class: inhibitors; actives 2.8% (n = 360,000); AID 720504; further: series mostly up to about 57 µM; on the % scale 0 is the no-effect control and ±100 the full control effect; nearly all actives have a fitted effect of over 65% in size
BRCA1 expr up – BRCA1 expression activation | actives 1.1% (n = 380,000) | AID 624202 | MCF7-BRCA1-FFLuc reporter, luminescence, 48 h; response scale: scaled: vehicle 0%, 10 µM genistein 100% | Potency, µM (titrated, usually from 46.1 µM), for inactives: at the top dose activation, hits mostly activators; further: nearly all actives have a fitted effect of over 80% in size
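Compounds are tested at multiple concentrations on MCF7 BRCA1-luciferase reporter cells seeded at 2000 per well; after 48 h, a single luminescence end-point is taken and curves fitted to the normalized data.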
VDR inhibitor – blocks the human vitamin D receptor; actives 0.93% (n = 400,000); P11473; AID 504847; VDR-SRC2-3 peptide fluorescence polarization, 2 h; Potency, µM, without a hit: max response, negative = inhibition, actives largely listed as inhibitors; further: on the % scale 0 is the no-effect control and ±100 the full control effect
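The screen uses fluorescence polarization to detect compounds that interfere with recruitment of the SRC2-3 coactivator peptide to VDR; plates are read after 2 h at room temperature.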
An asterisk follows results filed as active. The call rests on the fitted dose curve; in most records, active means well fitted curve in the direction sought with a large enough effect; inconclusive means small, poorly fitted or top-dose-only effect, or another doubt; inactive means no such curve, though single readings can be large; an effect the other way counts as inactive or inconclusive. Potency means the concentration at half of the fitted maximal effect.

What do the screens show for `COC(=O)C1=C(C)N(CCCC(=O)O)C(=O)NC1c1cccc(Cl)c1Cl` (centres undefined)?
PLK1 PBD inh: 2%; BRCA1 expr up: 52%; VDR inhibitor: 5%

How did S=c1nc(C2CCCCC2)[nH]c2ccccc12 do in these assays?
Tb PFK inh: -3%; PLK1 PBD inh: -7%; BRCA1 expr up: -2%; VDR inhibitor: -6%

How did O=C1/C(=C/c2ccccn2)SC(=S)N1Nc1ncc(C(F)(F)F)cc1Cl do in these assays?
PLK1 PBD inh: inconclusive; BRCA1 expr up: -10%; VDR inhibitor: 28µM*

What do the screens show for `C[C@]1(c2ccccc2)OC(C(=O)O)=CC1=O`?
VDR inhibitor: -3%

What do the screens show for `Cc1ccc(NC(=O)CCn2nnc3ccccc32)cc1`?
Tb PFK inh: -4%; PLK1 PBD inh: -9%; BRCA1 expr up: 11µM*; VDR inhibitor: 19%

Results for O=C(CN1C(=O)CSc2ccc(S(=O)(=O)N3CCCCC3)cc21)NCc1cccnc1 ?
Tb PFK inh: -2%; PLK1 PBD inh: 2%; BRCA1 expr up: 2%; VDR inhibitor: 16%

Results for CSc1ccc(CNC(=O)CCn2ccc3cc(S(=O)(=O)N4CCCC4)ccc32)cc1 ?
Tb PFK inh: 4%; PLK1 PBD inh: 27µM*; BRCA1 expr up: -21%; VDR inhibitor: -25%

Results for C=N[C@H](C(=O)N[C@@H]1C(=O)N2[C@@H]1SC(C)(C)[C@@H]2C(=O)O)c1ccccc1 ?
VDR inhibitor: 13%

Results for COC(=O)C[C@@H]1C[C@H]2c3cc(N(C)C)ccc3O[C@H]2[C@H](CO)O1 ?
PLK1 PBD inh: -4%; BRCA1 expr up: -15%

Results for COc1ccc(C(=O)Oc2ccc(Br)cc2C(=S)N2CCOCC2)cc1 ?
Tb PFK inh: 1%; PLK1 PBD inh: -21%; BRCA1 expr up: -30%; VDR inhibitor: 25%

Results for CN1CCN(NC(=O)c2cn(-c3ccccc3)nc2-c2cccs2)CC1 ?
Tb PFK inh: -4%; PLK1 PBD inh: inconclusive; BRCA1 expr up: 20%; VDR inhibitor: -9%

Results for CC(=O)c1cccc(NC(=O)N2CCCC2C(=O)Nc2ccc3c(c2)OCO3)c1 (centres undefined) ?
Tb PFK inh: 1%; PLK1 PBD inh: 30µM*; BRCA1 expr up: 2%; VDR inhibitor: -5%

How did Cc1cc(Cl)ccc1N=c1ssnc1Cl do in these assays?
Tb PFK inh: inconclusive; PLK1 PBD inh: 1.5µM*; BRCA1 expr up: -35%; VDR inhibitor: inconclusive

How did Cc1sc(NC(=O)Nc2ccccc2)c(C(N)=O)c1C do in these assays?
Tb PFK inh: -17%; PLK1 PBD inh: -30%; BRCA1 expr up: 34%; VDR inhibitor: 89µM*

What do the screens show for `Cc1oc2cc(O)ccc2c(=O)c1-c1nncn1-c1ccccc1`?
Tb PFK inh: 1%; PLK1 PBD inh: 30µM*; BRCA1 expr up: 1%; VDR inhibitor: 8%

What do the screens show for `COC(=O)c1c[nH]c(=O)c2ccccc12`?
Tb PFK inh: -3%; PLK1 PBD inh: 15µM*; BRCA1 expr up: 0%; VDR inhibitor: inconclusive

What do the screens show for `CC(C)(C)c1cc(C(=S)N2CCCC2)cc(C(C)(C)C)c1O`?
Tb PFK inh: -10%; PLK1 PBD inh: 30µM*; BRCA1 expr up: -20%; VDR inhibitor: inconclusive

How did C/C(=N/Nc1ccccc1C(=O)O)c1cccs1 do in these assays?
Tb PFK inh: 0%; PLK1 PBD inh: -6%; BRCA1 expr up: 10µM*; VDR inhibitor: -6%

How did COc1ccc(CNc2ncnc3ccc(-c4ccc5c(c4)OCO5)cc23)c(OC)c1 do in these assays?
VDR inhibitor: -15%

How did O=c1cc(-c2ccccc2)nc2c(-c3ccccc3)c(C(F)(F)F)[nH]n12 do in these assays?
Tb PFK inh: 1%; PLK1 PBD inh: 17µM*; BRCA1 expr up: 0%; VDR inhibitor: -22%

Results for Cc1ccc(NC(=O)CCC(=O)N2CCSc3ccccc32)cc1Cl ?
VDR inhibitor: 3%

What do the screens show for `CN(C)C(=S)Nc1ccc2c(c1)OCO2`?
Tb PFK inh: -20%; PLK1 PBD inh: 6.7µM*; BRCA1 expr up: -13%; VDR inhibitor: -8%

Results for COc1ccc([C@@H]2CC=C(C(=O)O)[C@H](c3ccc(Br)cc3)N2S(=O)(=O)c2ccccc2C)cc1 ?
Tb PFK inh: -1%; PLK1 PBD inh: -27%; BRCA1 expr up: -5%; VDR inhibitor: 1%

How did Cc1ccccc1NC(=O)CSc1[nH]c(=O)cc(C)c1C#N do in these assays?
Tb PFK inh: -9%; PLK1 PBD inh: 21µM*; BRCA1 expr up: 0%; VDR inhibitor: -6%

How did CN1CCN(Cc2nc3ccccc3c(=O)n2Cc2nc(-c3ccc([N+](=O)[O-])cc3)cs2)CC1 do in these assays?
Tb PFK inh: 4%; PLK1 PBD inh: 30µM*; BRCA1 expr up: -69%; VDR inhibitor: -13%

Results for CC(=O)c1cccc(Nc2nc(-c3sc(C)nc3C)cs2)c1 ?
Tb PFK inh: 3%; PLK1 PBD inh: 0%; BRCA1 expr up: -15%; VDR inhibitor: 1%

Results for O=c1cc(-c2ccccc2)n2c(SCc3c(F)cccc3Cl)nnc2[nH]1 ?
VDR inhibitor: -5%

What do the screens show for `COc1ccc(OC)c(CN2C(=O)CN(S(C)(=O)=O)CC2(C)C(=O)NCc2ccccc2)c1` (centres undefined)?
PLK1 PBD inh: -4%

How did O=C(CCS(=O)(=O)c1ccc2c(c1)NC(=O)CO2)NCCc1ccccc1 do in these assays?
Tb PFK inh: -3%; PLK1 PBD inh: 19µM*; BRCA1 expr up: 4%; VDR inhibitor: inconclusive

How did COc1ccc2c(Cl)c(C(N)=O)sc2c1 do in these assays?
Tb PFK inh: -9%; PLK1 PBD inh: -3%; BRCA1 expr up: 10µM*; VDR inhibitor: -11%

Results for O=C(COc1ccccc1)Nc1nc2c(s1)CCCC2 ?
Tb PFK inh: -6%; PLK1 PBD inh: -5%; BRCA1 expr up: 3.2µM*; VDR inhibitor: -4%

What do the screens show for `COc1ccc(Cc2nnc(NC(=O)c3c(-c4ccccc4)noc3C)s2)cc1`?
Tb PFK inh: 0%; PLK1 PBD inh: -16%; BRCA1 expr up: -34%; VDR inhibitor: 2%

How did Nc1cccc2cccnc12 do in these assays?
BRCA1 expr up: 0%

What do the screens show for `COc1ccc(N2CCN(CC(=O)NCc3ccc(Cl)cc3)CC2)cc1`?
Tb PFK inh: -20%; PLK1 PBD inh: 15µM*; BRCA1 expr up: 4%; VDR inhibitor: -11%

Results for N#Cc1c(-c2ccccc2)cc(-c2ccccc2)nc1SCC(=O)Nc1ccc(Cl)cc1 ?
VDR inhibitor: -14%

Results for COc1cccc(-c2ccc3ncnc(NCc4cnc(C)cn4)c3c2)c1 ?
VDR inhibitor: -15%

What do the screens show for `COc1ccc(Cc2nnc(NS(=O)(=O)c3ccc(Cl)cc3)s2)cc1OC`?
Tb PFK inh: 5%; PLK1 PBD inh: 30µM*; BRCA1 expr up: 20%; VDR inhibitor: 1%

What do the screens show for `CC(=O)c1ccc(NC(=O)c2cnn3ccccc23)cc1`?
Tb PFK inh: -6%; PLK1 PBD inh: -2%; BRCA1 expr up: -69%; VDR inhibitor: 7%

What do the screens show for `COc1ccc(-c2coc3c(CN4CCOCC4)c(O)ccc3c2=O)cc1`?
Tb PFK inh: 2%; PLK1 PBD inh: -4%; BRCA1 expr up: 30%; VDR inhibitor: -4%
